For this test, the target named is Genome polyprotein (Dengue virus type 2 (strain 16681-PDK53)) (UniProt P29991). In words: flavivirus cap methylation enzyme inhibition – biochemical, confirmation dose response, primary screen (AID 588689). The settings on record: Dengue-2 NS5 methyltransferase capping enzyme assay, at 25 µM, stronger effect = higher value.

The structures appear in SMILES notation. In all, about 340,000 compounds went through this assay and about 1,000 (0.29%) were called active. Rule as the data show it: inconclusive = inhibition above about 29% without an active follow-up result; inactive = below that. Only a sample is shown. Potency and affinity values are given separately.

Sequence of Genome polyprotein (Dengue virus type 2 (strain 16681-PDK53)) (P29991 whole entry, looked up): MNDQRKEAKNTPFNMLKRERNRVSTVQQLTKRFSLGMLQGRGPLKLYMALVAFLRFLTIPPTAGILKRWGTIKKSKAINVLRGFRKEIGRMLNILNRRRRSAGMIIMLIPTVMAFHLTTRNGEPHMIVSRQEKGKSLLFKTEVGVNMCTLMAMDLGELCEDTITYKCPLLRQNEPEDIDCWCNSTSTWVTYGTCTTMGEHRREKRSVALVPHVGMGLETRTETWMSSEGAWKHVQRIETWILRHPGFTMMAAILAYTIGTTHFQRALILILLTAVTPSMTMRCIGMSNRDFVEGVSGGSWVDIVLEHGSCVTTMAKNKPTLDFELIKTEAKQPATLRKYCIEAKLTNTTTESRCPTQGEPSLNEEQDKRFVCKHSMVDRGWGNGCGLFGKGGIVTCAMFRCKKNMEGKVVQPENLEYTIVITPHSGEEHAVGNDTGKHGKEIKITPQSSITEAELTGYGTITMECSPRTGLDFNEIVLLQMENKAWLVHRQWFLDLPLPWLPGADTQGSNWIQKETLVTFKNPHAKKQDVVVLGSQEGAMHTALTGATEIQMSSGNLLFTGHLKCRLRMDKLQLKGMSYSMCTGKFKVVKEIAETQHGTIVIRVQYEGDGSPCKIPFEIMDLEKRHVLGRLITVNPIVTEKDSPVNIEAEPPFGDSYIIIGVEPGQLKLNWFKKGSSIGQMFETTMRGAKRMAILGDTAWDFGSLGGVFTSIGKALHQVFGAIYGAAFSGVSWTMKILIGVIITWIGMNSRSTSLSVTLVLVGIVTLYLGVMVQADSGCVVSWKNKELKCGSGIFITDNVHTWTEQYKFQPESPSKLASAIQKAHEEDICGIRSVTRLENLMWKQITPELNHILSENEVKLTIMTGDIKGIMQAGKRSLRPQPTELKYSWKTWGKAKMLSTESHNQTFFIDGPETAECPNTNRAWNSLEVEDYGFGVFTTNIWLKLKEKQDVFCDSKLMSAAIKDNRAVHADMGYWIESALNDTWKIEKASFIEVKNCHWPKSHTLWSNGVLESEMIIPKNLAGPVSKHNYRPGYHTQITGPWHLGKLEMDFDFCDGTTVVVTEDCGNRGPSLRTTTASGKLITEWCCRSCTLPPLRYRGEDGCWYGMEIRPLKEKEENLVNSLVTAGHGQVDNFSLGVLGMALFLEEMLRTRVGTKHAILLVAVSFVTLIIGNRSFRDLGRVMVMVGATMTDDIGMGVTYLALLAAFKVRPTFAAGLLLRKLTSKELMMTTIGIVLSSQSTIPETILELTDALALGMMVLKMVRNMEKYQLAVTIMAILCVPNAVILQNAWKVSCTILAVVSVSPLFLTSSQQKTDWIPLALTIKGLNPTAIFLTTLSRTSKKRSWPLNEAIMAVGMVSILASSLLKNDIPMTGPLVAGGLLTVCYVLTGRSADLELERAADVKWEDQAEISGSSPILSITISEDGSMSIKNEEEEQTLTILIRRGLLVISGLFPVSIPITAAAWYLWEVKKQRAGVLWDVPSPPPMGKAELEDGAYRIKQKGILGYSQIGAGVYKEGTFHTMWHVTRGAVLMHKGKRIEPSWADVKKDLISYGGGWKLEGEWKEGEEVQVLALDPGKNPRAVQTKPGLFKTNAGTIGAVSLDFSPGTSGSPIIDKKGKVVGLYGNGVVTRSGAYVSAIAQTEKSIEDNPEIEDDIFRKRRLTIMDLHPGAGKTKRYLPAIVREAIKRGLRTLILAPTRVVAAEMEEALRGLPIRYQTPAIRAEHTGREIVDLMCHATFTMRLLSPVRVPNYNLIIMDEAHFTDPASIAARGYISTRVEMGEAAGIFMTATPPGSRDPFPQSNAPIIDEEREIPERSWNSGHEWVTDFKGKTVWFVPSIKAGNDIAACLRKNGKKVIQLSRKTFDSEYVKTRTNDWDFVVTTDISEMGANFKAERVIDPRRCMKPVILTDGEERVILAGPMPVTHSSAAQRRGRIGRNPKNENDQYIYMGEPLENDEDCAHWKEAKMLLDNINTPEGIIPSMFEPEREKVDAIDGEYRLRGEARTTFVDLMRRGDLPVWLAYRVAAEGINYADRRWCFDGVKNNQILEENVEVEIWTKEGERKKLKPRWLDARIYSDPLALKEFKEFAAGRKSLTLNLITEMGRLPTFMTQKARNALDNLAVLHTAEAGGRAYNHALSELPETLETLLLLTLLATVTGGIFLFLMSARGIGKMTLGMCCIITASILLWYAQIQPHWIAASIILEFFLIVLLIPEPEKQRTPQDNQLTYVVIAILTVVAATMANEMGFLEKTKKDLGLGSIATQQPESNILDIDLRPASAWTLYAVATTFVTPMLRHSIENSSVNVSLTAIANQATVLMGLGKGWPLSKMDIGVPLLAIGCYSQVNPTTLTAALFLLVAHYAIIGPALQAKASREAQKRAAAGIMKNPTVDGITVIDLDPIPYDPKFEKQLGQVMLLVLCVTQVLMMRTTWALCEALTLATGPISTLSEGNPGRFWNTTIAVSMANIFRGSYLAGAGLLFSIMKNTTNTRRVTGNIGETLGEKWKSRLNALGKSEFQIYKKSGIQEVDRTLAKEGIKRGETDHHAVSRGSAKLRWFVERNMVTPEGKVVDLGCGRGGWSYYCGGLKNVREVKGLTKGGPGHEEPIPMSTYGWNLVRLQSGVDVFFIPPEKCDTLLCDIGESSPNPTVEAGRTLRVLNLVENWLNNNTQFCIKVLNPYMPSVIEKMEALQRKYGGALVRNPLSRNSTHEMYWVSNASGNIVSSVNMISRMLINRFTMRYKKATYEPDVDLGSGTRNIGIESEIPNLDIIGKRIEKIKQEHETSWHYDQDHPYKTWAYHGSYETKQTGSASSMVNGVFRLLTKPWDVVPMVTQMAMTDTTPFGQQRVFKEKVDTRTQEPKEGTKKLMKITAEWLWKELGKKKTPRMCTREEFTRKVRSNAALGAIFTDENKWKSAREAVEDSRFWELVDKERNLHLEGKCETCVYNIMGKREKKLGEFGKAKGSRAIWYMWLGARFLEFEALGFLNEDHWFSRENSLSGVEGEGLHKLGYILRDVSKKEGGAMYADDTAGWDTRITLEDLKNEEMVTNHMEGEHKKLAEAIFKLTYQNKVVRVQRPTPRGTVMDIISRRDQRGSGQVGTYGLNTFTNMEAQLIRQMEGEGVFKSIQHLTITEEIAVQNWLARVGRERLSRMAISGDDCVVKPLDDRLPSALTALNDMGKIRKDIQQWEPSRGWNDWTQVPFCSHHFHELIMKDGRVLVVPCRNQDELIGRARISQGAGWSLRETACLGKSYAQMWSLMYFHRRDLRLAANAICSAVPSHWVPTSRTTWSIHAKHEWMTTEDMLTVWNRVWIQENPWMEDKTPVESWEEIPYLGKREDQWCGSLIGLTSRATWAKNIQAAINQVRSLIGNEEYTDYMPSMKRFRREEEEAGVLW

For the compound `CCN1CCCC(NC(=O)c2cc([N+](=O)[O-])ccc2OC)C1` (stereo not given), the inhibition is -5.8% (inactive).
For `O=C(CSc1ccccc1)N1CCCC(N2CCN(c3ccc(F)cc3)CC2)C1` (stereo not given), the inhibition is 1.77% (inactive).
Consider `Nn1c(Cc2ccccc2F)nnc1SCC(=O)Nc1cccc(S(=O)(=O)NC2=NCCCCC2)c1`, for which the inhibition was -0.76% (inactive).
Turning to `COc1ccc(CNS(=O)(=O)NCc2ccc(C)cc2)cc1OC`, the inhibition was -10.9% (inactive).
For `COCCNC(=O)C1CC2Cn3c(nc4cc5ccccc5cc43)C2N1C` (stereo not given), the inhibition is -1.6% (inactive).
For the compound `C=C(C)C(=O)NNc1ccccc1`, the inhibition was 0% (inactive).
Consider `O=C(Cc1ccc(Cl)cc1)N/N=C/c1ccncc1`, for which the inhibition is -1.47% (inactive).
On the same count and under the same terms, to `Cc1noc(C)c1COc1ccc(C(=O)OCC(=O)Nc2cccc(S(=O)(=O)N3CCOCC3)c2)cc1` belongs 0.96% (inactive); to `O=C(O)c1ccccc1/C=N/NC(=O)C1CCCC1`, -8.46% (inactive); to `COc1cc(/C=C2\SC(=S)N(CC(=O)O)C2=O)ccc1OS(=O)(=O)c1ccc(C)cc1`, 22.7% (inactive).
Regarding `COc1cc(/C=C2/SC(=S)NC2=O)ccc1OS(=O)(=O)c1ccc(C)cc1`, the inhibition is 9.96% (inactive).
Take `COc1ccc(OC)c(/C=C2\SC(=S)N(NS(=O)(=O)c3ccc(C)cc3)C2=O)c1`: the inhibition is 40.5% (inactive).
Regarding `CCOc1ccc(/C=C2\SC(=S)N(Nc3ccccc3)C2=O)cc1OC`, the inhibition is 8.01% (inactive).
Same read-out and setting: the figure for `CCOc1ccc(/C=N/NS(=O)(=O)c2ccc(C)cc2)cc1OC` is -1.16% (inactive); for `COc1ccc(/C=C2/SC(=O)N(NS(=O)(=O)c3ccccc3)C2=S)cc1OC` it is 15.7% (inactive); for `O=C1[C@H]2[C@@H](c3ccccc3)N[C@]3(CCCN(Cc4ccc(Cl)cc4)C3=O)[C@H]2C(=O)N1Cc1ccccc1` it is -4.41% (inactive).
Turning to `CC(=O)C1N=NCC1c1ccccc1` (stereo not given), the inhibition was 0.78% (inactive).
On to `O=C(CSc1ccc(-c2ccc(F)cc2)nn1)NC1CCCCC1`, for which the inhibition was -4.13% (inactive).
On to `COCc1cc(=O)n2[nH]c(C)cc2n1`, for which the inhibition is -5.47% (inactive).
For the compound `CC1CCN(S(=O)(=O)c2ccc3[nH]c(=O)[nH]c3c2)CC1`, the inhibition is -10.8% (inactive).
The same measure, in the same setting: to `COc1ccc(C(=O)/C=C/c2ccc(OCc3ccccc3)cc2)cc1CSCC(=O)O` belongs 11.7% (inactive).
The same measure, in the same setting: the figure for `COc1ccc(C(=O)/C=C/c2ccsc2)cc1CSCC(=O)O` is 6.74% (inactive); for `COc1ccc(CCC(=O)OCC(=O)c2ccc[nH]2)cc1OC` it is 1.46% (inactive); for `CSc1nccn1CC(=O)Nc1ccc(F)cc1` it is -6.45% (inactive).
Same read-out and setting: the figure for `CCc1ccccc1NC(=O)NC1CC2CCC(C1)N2Cc1ccco1` (stereo not given) is -3.12% (inactive); for `CCCCCCC(=O)O` it is -2.09% (inactive); for `CCCC(N)CCCCCC(=O)O` (stereo not given) it is -9.35% (inactive).
As for `CCNc1nc(NCC)n2c(SCC(=O)NC34CC5CC(CC(C5)C3)C4)nnc2n1`, the inhibition is -8.01% (inactive).
In the case of `Cc1nc([N+](=O)[O-])c(Sc2nc3ccccc3n2C)n1Cc1ccccc1`, the inhibition was 11.5% (inactive).
The same measure, in the same setting: the figure for `CCCCn1c(N)c(-c2nc3ccccc3s2)c2c([N+](=O)[O-])nn(CC)c(=O)c21` is -3.23% (inactive); for `CCCn1nc([N+](=O)[O-])c(C(C#N)c2nc3ccccc3s2)c(Cl)c1=O` (stereo not given) it is 27.6% (inactive).
Same read-out and setting: the figure for `CCCCn1c(N)c(-c2nc3ccccc3o2)c2c([N+](=O)[O-])nn(CC)c(=O)c21` is -0.74% (inactive); for `CCCCCn1c(N)c(-c2nc3ccccc3s2)c2c([N+](=O)[O-])nn(CC)c(=O)c21` it is -4.79% (inactive); for `N#CC(c1ccccn1)c1ncc(C(F)(F)F)cc1Cl` (stereo not given) it is -2.95% (inactive).
As for `Cn1c(C(C#N)C(=O)c2sc3ccccc3c2Cl)nc2ccccc21` (stereo not given), the inhibition was -3.45% (inactive).
As for `O=[N+]([O-])c1ccc(CC(Cl)c2ccccn2)cc1` (stereo not given), the inhibition was 0.78% (inactive).
Consider `COc1ccc(/C=C(\C#N)C(=O)OCC(=O)N2CC(C)OC(C)C2)cc1` (stereo not given), for which the inhibition was -2.3% (inactive).
Same read-out and setting: to `O=C(CCCOc1ccc(Cl)cc1Cl)N/N=C/c1ccccc1` belongs -4.44% (inactive); to `CCCCCCCC(=O)N1c2ccccc2NC(=O)C1CC(=O)Nc1ccc(C(=O)O)cc1` (stereo not given), 8.1% (inactive).
As for `Cc1ccccc1NS(=O)(=O)c1ccc(C(=O)N2CCCC(C(F)(F)F)C2)cc1` (stereo not given), the inhibition is 0.73% (inactive).
As for `COc1cc(OC)cc(C(=O)NC2CCSC2=O)c1` (stereo not given), the inhibition was 2.06% (inactive). Further, under “measured here: pilot screen replicate inhibition”, the inhibition was -3.04%.
As for `CCc1c(C)c2nncn2[nH]c1=O`, the inhibition is -3.9% (inactive).
Same read-out and setting: the figure for `CCOc1ccc(NC(=O)CN(C)C(=O)C2CC(=O)N(c3ccc4c(c3)OCCO4)C2)cc1OCC` (stereo not given) is 5.04% (inactive); for `CC(C)Cn1c(SCC(=O)N2CC(=O)Nc3ccccc32)nc2ccccc21` it is -0.64% (inactive); for `CC(=O)OCC1CCCC2=C(C)C(=O)CCC21COC(C)=O` (stereo not given) it is 3.29% (inactive).
As to `Cc1ccccc1NC(=O)NC1(C(=O)N2CCOCC2)CCCCC1`, the inhibition was -3.7% (inactive).
For the compound `COc1ccc(CCn2c(=O)c3cccnc3n(Cc3ccc([N+](=O)[O-])cc3)c2=O)cc1OC`, the inhibition is -7.08% (inactive).
In the case of `CCS(=O)(=O)c1ccc(O)c(NC(=O)CCCC(=O)O)c1`, the inhibition was 12.2% (inactive).
Consider `CCCCCC(=O)Nc1cc(S(=O)(=O)N2CCCCC2)ccc1N1CCCCC1`, for which the inhibition is -6.48% (inactive).
Turning to `Cc1ccc(N2CC(C(=O)OCc3nc(N)nc(Nc4ccccc4C)n3)CC2=O)cc1` (stereo not given), the inhibition is 2.96% (inactive).
Consider `CCCCC/C=C/C1=CC(=O)C[C@H](c2ccc(OC)cc2)C1`, for which the inhibition is -0.8% (inactive).
For the compound `CC(C)C(NC(=O)C1CCC(C(C)(C)C)CC1)C(=O)NCCc1ccc(S(N)(=O)=O)cc1` (stereo not given), the inhibition was 9.25% (inactive).
For the compound `O=C(O)c1cccc(CN2C(=O)S/C(=C/c3ccccc3[N+](=O)[O-])C2=O)c1`, the inhibition was 28.5% (inactive).
On the same count and under the same terms, the figure for `O=C(/C=C/c1cccc([N+](=O)[O-])c1)NCCN1C(=O)S/C(=C\c2ccc(F)cc2)C1=O` is 5.26% (inactive); for `CCCCNC(C(=O)Nc1ccc([N+](=O)[O-])cc1Br)c1ccccc1` (stereo not given) it is 1.47% (inactive).
For `COc1ccc(C(=O)N2CCC(C(=O)Nc3ccc4c(c3)OCO4)CC2)cc1`, the inhibition is -4.42% (inactive).
In the case of `O=C(NCc1ccc(F)cc1)C(=O)NCC1OCCN1S(=O)(=O)c1cc(F)ccc1F` (stereo not given), the inhibition was 6.59% (inactive).
Regarding `Cc1ccc([N+](=O)[O-])cc1NC(=O)C(C)NS(=O)(=O)c1ccc(F)cc1` (stereo not given), the inhibition was 2.19% (inactive).
For the compound `COc1ccc(NC(=O)CCCc2nc3ccccc3c(=O)[nH]2)cc1Cl`, the inhibition was 6.22% (inactive).
As to `CCN(CC)CCCN1C=C2C(=O)C(C)(OC(=O)CCC(=O)OC)C(=O)C(Br)=C2C=C1c1ccc(OC)cc1` (stereo not given), the inhibition was 8.8% (inactive).
The same measure, in the same setting: to `COC(=O)CCC(=O)OC1(C)C(=O)C2=CN(Cc3ccc(OC)cc3)C(c3ccc(OC)cc3)=CC2=C(Br)C1=O` (stereo not given) belongs 17.2% (inactive); to `COC(=O)CCC(=O)OC1(C)C(=O)C=C2C=C(C3CC3)N(Cc3ccc(OC)cc3)C=C2C1=O` (stereo not given), 17.3% (inactive).
On the same count and under the same terms, to `COC(=O)CCC(=O)OC1(C)C(=O)C=C2C=C(C3CC3)N(CC3CC3)C=C2C1=O` (stereo not given) belongs 9.84% (inactive); to `COC(=O)CCC(=O)OC1(C)C(=O)C=C2C=C(C3CC3)N(C3CCCCC3)C=C2C1=O` (stereo not given), 12.7% (inactive); to `COC(=O)CCC(=O)OC1(C)C(=O)C=C2C=C(C3CC3)N(CCCOC(C)C)C=C2C1=O` (stereo not given), 7.22% (inactive).
Turning to `COC(=O)CCC(=O)OC1(C)C(=O)C=C2C=C(C3CC3)N(C3CCCC3)C=C2C1=O` (stereo not given), the inhibition was 12.8% (inactive).
Regarding `COC(=O)CCC(=O)OC1(C)C(=O)C2=CN(CCc3c[nH]c4ccccc34)C(c3ccc(OC)cc3)=CC2=C(Br)C1=O` (stereo not given), the inhibition was -2.45% (inactive).
With `N#Cc1ccc(CN2CCN(C(=O)CCNS(=O)(=O)c3ccc(F)c(F)c3)CC2)cc1`, the inhibition is -7.08% (inactive).
The same measure, in the same setting: the figure for `O=C(CSc1ccc2c(c1)OCCO2)NCC1CCCO1` (stereo not given) is -10.5% (inactive); for `O=c1c(-c2ccccc2)c(O)c2c(n1-c1ccccc1)CCCC2` it is -3.21% (inactive); for `O=C(O)c1ccc(-c2ccco2)n1Cc1ccccc1` it is 4.75% (inactive).
On to `O=C(CN1CCN(Cc2ccc(F)cc2)CC1)Nc1ccccc1F`, for which the inhibition was 1.36% (inactive).
`CCN(C(=O)CSc1nc2ccccc2c(=O)n1CCOC)C1CCS(=O)(=O)C1` (stereo not given): the inhibition is 1.48% (inactive).
Consider `COc1ccc(NC(=O)c2cccc3c2C(=O)c2ccc(-c4ccc(F)cc4OCc4ccccc4)cc2S3(=O)=O)cc1`, for which the inhibition is -0.7% (inactive).
As to `CC(C)c1cccc(-c2ccc3c(c2)S(=O)(=O)c2cccc(C(=O)NC4CCCC4)c2C3=O)c1`, the inhibition was -4.92% (inactive).
On the same count and under the same terms, to `O=C1c2ccc(-c3ccc(F)cc3OCc3ccccc3)cc2S(=O)(=O)c2cccc(C(=O)N3CCCC3)c21` belongs 8% (inactive).
Take `CC(C)c1cccc(-c2ccc3c(c2)S(=O)(=O)c2cccc(C(=O)NCc4ccccc4)c2C3=O)c1`: the inhibition is -6.42% (inactive).
`O=C(OCCN1CCCCC1)c1ccccc1Cl`: the inhibition was 7.44% (inactive).
Turning to `CN(CC(=O)Nc1cccc(F)c1)CC(=O)N1CCCCC1`, the inhibition was 6.98% (inactive).
On to `COc1ccc(CN2CC(C(=O)NCCC(C)C)CC2=O)cc1` (stereo not given), for which the inhibition was 6.67% (inactive).
Turning to `CC(C)(C)C(=O)NCCCc1ccccc1`, the inhibition is -0.68% (inactive).
Turning to `CCOc1cc(/C=C2/NC(=O)NC2=O)cc([N+](=O)[O-])c1O`, the inhibition was 22.9% (inactive).
Turning to `COc1cc(/C=C2\C(=N)N3N=C(S(C)(=O)=O)SC3=NC2=O)ccc1OC(=O)c1ccco1`, the inhibition was -59.7% (inactive).
Consider `COc1cc(/C=C2\C(=O)NN(c3ccc(C)cc3)C2=O)cc([N+](=O)[O-])c1O`, for which the inhibition was 17.9% (inactive).
In the case of `COc1cc(/C=C2\C(=O)NN(c3ccccc3)C2=O)cc([N+](=O)[O-])c1O`, the inhibition was 26.6% (inactive).
Regarding `CCOc1cc(/C=C2\NC(=O)NC2=O)cc([N+](=O)[O-])c1O`, the inhibition is 71.9% (inactive).
Turning to `CCOc1cc(/C=C2/C(=O)N(c3ccccc3)N=C2C)ccc1OC(=O)c1ccco1`, the inhibition was 19.1% (inactive).
Consider `COc1cc(/C=C2/C(=O)NN(c3cccc(F)c3)C2=O)ccc1OC(=O)c1ccco1`, for which the inhibition is 23% (inactive).
In the case of `COc1cc(/C=C2/C(=O)NN(c3ccc(Cl)cc3)C2=O)ccc1OC(=O)c1ccco1`, the inhibition was 15.2% (inactive).

The values above are taken from PubChem BioAssay AID588689 (Southern Research Specialized Biocontainment Screening …, 2011).
